In the library only some 6.2% were active in any assay of this set; here they are far more common.
HT1080-NT tox – qHTS for induction of synthetic lethality in tumor cells producing 2HG: qHTS for the HT-1080-NT fibrosarcoma cell line; HT-1080-NT fibrosarcoma viability, CellTiter-Glo ATP luminescence, 48 h; Potency, µM (highest dose often 46.1 µM), for the others: at the top dose activity, negative = less viability, usual class: cytotoxic; actives 1.6% (n = 360,000); AID 686970, 2013;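 also: NT is the 2HG producing partner of a matched IDH1 knockdown line; 0% = DMSO-treated cells and -100% = media-only wells without cells; nearly all actives have a fitted effect of over 55% in size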
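Fibrosarcoma NT cells, 750 per well in 5% FBS RPMI, were exposed to compound for 48 hours. Viability: CellTiter-Glo luminescence.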
ATXN2 expr inh – Primary qHTS for Inhibitors of ATXN expression; HEK-293 ATXN2-luciferase reporter, luminescence, 24 h; Potency, µM (titrated, usually from 57 µM), without a hit: at the highest dose activity change, negative = inhibition, actives largely listed as inhibitors; actives 0.72% (n = 360,000); also: % is scaled to controls: 0 for no effect and ±100 for the full control effect; nearly all actives have a fitted effect of over 55% in size
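ATXN2-luciferase reporter cells (luciferase flanked by upstream and downstream ATXN2 gene portions) were treated 24 h at 37 °C with compounds at up to 57 uM. SteadyGlo luminescence gave expression; GF-AFC fluorescence gave viability.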
ATXN viability – Viability Counterscreen for Primary qHTS for Inhibitors of ATXN expression; S2 cells (HEK-293 line with an ATXN2-luciferase reporter) viability, CellTiter-Fluor protease fluorescence, 24 h; actives 0.49% (n = 400,000); Potency, µM (titrated, usually from 56.7 µM), usual class: cytotoxic; also: nearly all actives have a fitted effect of over 40% in size
KB-3-1 tox – qHTS assay for MDR1-selective chemotherapeutics: Primary screen using the parental adenocarcinoma cell KB-3-1; AID 1347075, 2019; Potency, µM (series often up to 46.1 µM), actives largely listed as cytotoxic; KB-3-1 viability, CellTiter-Glo ATP luminescence, 72 h; actives 1.4% (n = 400,000); also: % is scaled to controls: 0 for no effect and ±100 for the full control effect; nearly all actives have a fitted effect of over 60% in size
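Viability of parental KB-3-1 cells, measured by CellTiter-Glo luminescence, followed a 72 h incubation at 37 °C with pinned compounds in phenol-red-free DMEM containing 10% FBS.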
KB-V1 MDR tox – qHTS assay for MDR1-selective chemotherapeutics: Primary screen using the drug-selected MDR subline cells KB-V1. KB-V1 MDR cells viability, CellTiter-Glo, 72 h. Potency, µM (highest dose often 46.1 µM), usual class: cytotoxic. actives 3.4% (n = 400,000). AID 1347076, 2019; also: % is scaled to controls: 0 for no effect and ±100 for the full control effect; nearly all actives have a fitted effect of over 60% in size
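Potencies derive from concentration-effect curves fitted to normalized luminescence (CellTiter-Glo) of KB-V1 cells treated for 72 h at 37 degrees C in phenol-red-free DMEM containing 10% FBS.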
HT1080 IDH1KD tx – qHTS for induction of synthetic lethality in tumor cells producing 2HG: qHTS for the HT-1080-IDH1KD cell line. actives 2% (n = 360,000). Potency, µM (highest dose often 46.1 µM), without a hit: at the top dose activity, negative = toxicity, hits mostly cytotoxic. HT-1080 IDH1 knockdown viability, ATP luminescence, 48 h. AID 686971, 2013;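 also: 0% = DMSO wells and -100% = cell-free medium wells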
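Assay cells: HT-1080 with IDH1 knockdown, 750 per well, RPMI/5% FBS. Exposure: 48 h at 37 °C following 2 h pre-incubation. Read: CellTiter-Glo luminescence; fitted concentration-response, curve class assigned.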
* marks the source's active call; other numbers are inactive results. Calls follow the shape of the dose curve; as a rule, active = well fitted curve in the direction sought with a large enough effect; inconclusive = small, poorly fitted or top-dose-only effect, or another doubt; inactive = no such curve, though single readings can be large; an effect the other way counts as inactive or inconclusive. Potency is read from the fitted curve at half-maximal effect.

`C[C@]12Cc3cn[nH]c3C[C@@H]1CC[C@@H]1[C@@H]2CC[C@@]2(C)[C@H]1CC[C@]2(C)O` gave ATXN2 expr inh -10.5% and ATXN viability inactive.
COc1ccc(CNCCc2c[nH]c3ccccc23)c(OC)c1C was read as HT1080-NT tox inconclusive, ATXN2 expr inh -31.2%, ATXN viability inconclusive, KB-3-1 tox inactive, KB-V1 MDR tox inconclusive and HT1080 IDH1KD tx 25.9µM*.
CCCCCCC(=O)N/N=C/c1c(O)n(C(C)CC)c(=S)[nH]c1=O (stereo not drawn) was read as HT1080-NT tox inconclusive, ATXN viability inactive, KB-3-1 tox inconclusive, KB-V1 MDR tox inactive and HT1080 IDH1KD tx 14.6µM*.
Screening Cc1ccc(C2CC3CCC(C2)N3Cc2ccccc2F)cc1 (stereo not drawn) returned HT1080-NT tox inconclusive, ATXN2 expr inh -9.0%, ATXN viability inactive, KB-3-1 tox inconclusive, KB-V1 MDR tox inconclusive and HT1080 IDH1KD tx 14.6µM*.
`O=C(N/N=C/c1c(O)n(CCc2ccccc2)c(=O)[nH]c1=O)c1ccccc1O` gave HT1080-NT tox 13.0%, ATXN viability inactive, KB-3-1 tox inactive, KB-V1 MDR tox inconclusive and HT1080 IDH1KD tx -7.2%.
For COc1ccc(CNCCc2ccccc2F)c(OC)c1C the results were HT1080-NT tox -16.8%, ATXN2 expr inh -22.4%, ATXN viability inactive, KB-3-1 tox inactive, KB-V1 MDR tox inactive and HT1080 IDH1KD tx -23.9%.
`CCCCCCC(=O)N/N=C/c1c(O)n(CCc2ccccc2)c(=O)[nH]c1=O` gave HT1080-NT tox -9.8%, ATXN2 expr inh 17.8µM*, ATXN viability inconclusive, KB-3-1 tox inconclusive, KB-V1 MDR tox inactive and HT1080 IDH1KD tx inconclusive.
`CCOc1c(Cl)cc(CNCCc2c[nH]c3ccccc23)cc1OC` gave HT1080-NT tox inconclusive, KB-3-1 tox inconclusive, KB-V1 MDR tox 20.6µM* and HT1080 IDH1KD tx -8.0%.
`CCS(=O)(=O)N1Cc2cc(C(=O)N(C)C)nc(-c3cccc(-c4ccc(F)cc4)c3)c2[C@H]1CCO` gave HT1080-NT tox -1.6%, ATXN2 expr inh -14.6%, ATXN viability inactive, KB-3-1 tox inactive, KB-V1 MDR tox inactive and HT1080 IDH1KD tx 23.1µM*.
Screening C[C@@H]1[C@H](O)[C@@H](C)C=CC=CCCC=CC=CC=CC=C[C@H](O[C@H]2O[C@@H](C)[C@H](O)[C@@H](N)[C@@H]2O)CC2O[C@](O)(C[C@@H](O)[C@H](O)CC[C@@H](O)C[C@@H](O)C[C@@H](O)CC(=O)O[C@H]1C)C[C@H](O)[C@H]2C(=O)O returned ATXN2 expr inh 9.8% and ATXN viability inactive.
For O=C1NC(=O)C(=Cc2ccccc2OCCOc2ccc([N+](=O)[O-])cc2)C(=O)N1 the results were HT1080-NT tox inconclusive, ATXN2 expr inh 19.6%, ATXN viability inactive, KB-3-1 tox inactive, KB-V1 MDR tox inactive and HT1080 IDH1KD tx 18.4µM*.
Screening COc1ccc(-c2nn3c(=O)cc(CN4CCN(S(=O)(=O)c5ccc(C)cc5)CC4)nc3s2)cc1 returned ATXN2 expr inh 3.5%, ATXN viability inconclusive, KB-3-1 tox inactive and KB-V1 MDR tox inactive.
For COc1ccc(Cn2c(O)c(/C=N/NC(=O)c3ccccc3)c(=O)[nH]c2=O)cc1 the results were HT1080-NT tox -5.4%, ATXN2 expr inh -0.8%, ATXN viability inactive, KB-3-1 tox inactive, KB-V1 MDR tox inactive and HT1080 IDH1KD tx -3.9%.
Screening CC(=O)c1c(O)n(-c2cccc(Cl)c2)c(=O)[nH]c1=O (tested in a mixture with another compound) returned HT1080-NT tox 13.8%, ATXN2 expr inh -13.0%, ATXN viability inactive, KB-3-1 tox inactive, KB-V1 MDR tox inactive and HT1080 IDH1KD tx 14.0%.
For C=CC[C@H](CC(=O)N(CCO)Cc1ccccc1)C(=O)NC[C@H](OC(=O)[C@@H](CC=C)CC(=O)OC(C)(C)C)c1ccccc1 the results were HT1080-NT tox -26.7%, ATXN2 expr inh inconclusive, ATXN viability 25.1µM*, KB-3-1 tox inconclusive, KB-V1 MDR tox inconclusive and HT1080 IDH1KD tx -0.4%.
For NCC(=O)c1ccc(Cl)c(Cl)c1 the results were KB-3-1 tox inconclusive and KB-V1 MDR tox inactive.
CC(=O)Nc1cc(-c2ccc(C(=O)NC3CC3)cc2)cn2c(-c3ccc(F)c(Cl)c3)cnc12 was read as HT1080-NT tox inconclusive, ATXN2 expr inh 0.0%, ATXN viability inactive, KB-3-1 tox inactive, KB-V1 MDR tox inconclusive and HT1080 IDH1KD tx 18.4µM*.
`CN1C(=O)C(=Cc2ccccc2OCCOc2ccc([N+](=O)[O-])cc2)C(=O)N(C)C1=O` gave HT1080-NT tox inconclusive, ATXN2 expr inh -11.7%, ATXN viability inconclusive, KB-3-1 tox inactive, KB-V1 MDR tox inactive and HT1080 IDH1KD tx inconclusive.
Screening O=S(=O)(F)Cc1ccccc1 returned ATXN2 expr inh 29.8%.
COC(=O)[C@@H]1N=C(c2ccc(OC)cc2)O[C@]12C(=O)N(Cc1ccc(OC)cc1)c1ccccc12 was read as HT1080-NT tox -28.3%, ATXN2 expr inh 0.8%, ATXN viability inactive, KB-3-1 tox inconclusive, KB-V1 MDR tox 23.1µM* and HT1080 IDH1KD tx inconclusive.
Screening COc1cccc(CNCCc2c[nH]c3ccccc23)c1 returned HT1080-NT tox -9.3%, ATXN2 expr inh inconclusive, ATXN viability inactive, KB-3-1 tox inactive, KB-V1 MDR tox inactive and HT1080 IDH1KD tx -4.4%.
For Cc1cccc(-n2c(/C=C/c3c[nH]c4ccccc34)nc3ccccc3c2=O)c1 the results were ATXN2 expr inh -17.4%, ATXN viability inactive, KB-3-1 tox inactive and KB-V1 MDR tox inconclusive.
`C=CC[C@@H](CC(=O)N(CCO)Cc1ccccc1)C(=O)NC[C@@H](OC(=O)[C@@H](CC=C)CC(=O)OC(C)(C)C)c1ccccc1` gave HT1080-NT tox -20.0%, ATXN2 expr inh inconclusive, ATXN viability 20µM*, KB-3-1 tox inactive, KB-V1 MDR tox inactive and HT1080 IDH1KD tx -7.9%.

Compound activity: PubChem BioAssay, National Center for Advancing Translational Sciences (NCATS)
